According to PubChem BioAssay (NCATS):
Results filed as inconclusive are left out. Active and inactive are the calls of the source. Unless noted, calls come from the whole dose curve; as a rule, active = well fitted curve in the direction sought with a large enough effect; inconclusive = small, poorly fitted or top-dose-only effect, or another doubt; inactive = no such curve, though single readings can be large; an effect the other way counts as inactive or inconclusive.

Experiments:
[1] = Cytometry Cell-Based qHTS for Inhibitors of the mTORC1 Signaling Pathway in MEF cells (AID 2668);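 note: Tsc2-/- p53-/- mouse embryonic fibroblasts stably re-expressing wild-type Tsc2; percent cells positive for phospho-rpS6 Ser235/236 relative to propidium iodide stain; series mostly up to about 38 µM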
Outline: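 Read-out: phospho-rpS6 Ser235/236 immunofluorescence normalized to propidium iodide intensity, scored as % active cells against a rapamycin (7.5 nM) threshold. Cells: Tsc2-/-, p53-/- MEFs stably expressing WT Tsc2, compound-treated 24 hrs at 37 degree Celsius.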

[2] = Validation screen for small molecules that induce DNA re-replication in MCF 10A normal breast cells (AID 463097); note: nearly all actives have a fitted effect of over 60% in size
Outline: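 250 MCF 10A cells/well; compound pin-transferred; 48 hr, 37 C, 5% CO2; Hoechst 40 min; imaged 405/500-530 nm. Hits = more high-intensity nuclei.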

[3] = target: Ubiquitin carboxyl-terminal hydrolase 2 (Homo sapiens) (UniProt O75604); assay: qHTS Validation Assay for Inhibitors of Ubiquitin-specific Protease USP2a Using CHOP2 as the Reporter (AID 463106); note: potency is the fitted concentration of half-maximal effect
Sequence of Ubiquitin carboxyl-terminal hydrolase 2 (Homo sapiens) (O75604 whole entry, looked up): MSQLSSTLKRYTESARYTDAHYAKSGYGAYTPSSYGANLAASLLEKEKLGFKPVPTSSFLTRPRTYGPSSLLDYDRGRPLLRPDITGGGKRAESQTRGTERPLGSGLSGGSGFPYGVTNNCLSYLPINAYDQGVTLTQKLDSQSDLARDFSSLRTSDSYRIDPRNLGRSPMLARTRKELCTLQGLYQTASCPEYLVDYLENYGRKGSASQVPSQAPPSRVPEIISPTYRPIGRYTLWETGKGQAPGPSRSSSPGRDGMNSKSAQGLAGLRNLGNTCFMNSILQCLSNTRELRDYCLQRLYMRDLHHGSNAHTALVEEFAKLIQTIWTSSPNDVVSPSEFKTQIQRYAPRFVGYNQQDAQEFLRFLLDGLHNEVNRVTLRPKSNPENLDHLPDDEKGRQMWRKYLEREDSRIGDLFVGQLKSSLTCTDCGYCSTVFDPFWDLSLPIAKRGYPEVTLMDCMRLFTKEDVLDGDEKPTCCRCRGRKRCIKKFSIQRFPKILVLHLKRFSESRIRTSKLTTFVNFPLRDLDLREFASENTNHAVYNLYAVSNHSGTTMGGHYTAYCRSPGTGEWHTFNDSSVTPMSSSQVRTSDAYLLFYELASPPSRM
Outline: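 10nM USP2 core + cpd, 30min RT; add 25nM Ub-CHOP2/25nM substrate; 60min RT; FI 485/531nm. Buffer Tris pH 8.0, CaCl2, BME, CHAPS. Norm. to NEM = 100% inhibition; time-zero read flags fluorescent artifacts.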

[4] = target: DNA polymerase III PolC-type (Bacillus subtilis (strain 168)) (UniProt P13267); assay: qHTS Validation Assay for the Inhibitors of DNA Replication in Gram-Positive Bacteria (AID 485295); note: potency is the fitted concentration of half-maximal effect
Sequence of DNA polymerase III PolC-type (Bacillus subtilis (strain 168)) (P13267 whole entry, looked up): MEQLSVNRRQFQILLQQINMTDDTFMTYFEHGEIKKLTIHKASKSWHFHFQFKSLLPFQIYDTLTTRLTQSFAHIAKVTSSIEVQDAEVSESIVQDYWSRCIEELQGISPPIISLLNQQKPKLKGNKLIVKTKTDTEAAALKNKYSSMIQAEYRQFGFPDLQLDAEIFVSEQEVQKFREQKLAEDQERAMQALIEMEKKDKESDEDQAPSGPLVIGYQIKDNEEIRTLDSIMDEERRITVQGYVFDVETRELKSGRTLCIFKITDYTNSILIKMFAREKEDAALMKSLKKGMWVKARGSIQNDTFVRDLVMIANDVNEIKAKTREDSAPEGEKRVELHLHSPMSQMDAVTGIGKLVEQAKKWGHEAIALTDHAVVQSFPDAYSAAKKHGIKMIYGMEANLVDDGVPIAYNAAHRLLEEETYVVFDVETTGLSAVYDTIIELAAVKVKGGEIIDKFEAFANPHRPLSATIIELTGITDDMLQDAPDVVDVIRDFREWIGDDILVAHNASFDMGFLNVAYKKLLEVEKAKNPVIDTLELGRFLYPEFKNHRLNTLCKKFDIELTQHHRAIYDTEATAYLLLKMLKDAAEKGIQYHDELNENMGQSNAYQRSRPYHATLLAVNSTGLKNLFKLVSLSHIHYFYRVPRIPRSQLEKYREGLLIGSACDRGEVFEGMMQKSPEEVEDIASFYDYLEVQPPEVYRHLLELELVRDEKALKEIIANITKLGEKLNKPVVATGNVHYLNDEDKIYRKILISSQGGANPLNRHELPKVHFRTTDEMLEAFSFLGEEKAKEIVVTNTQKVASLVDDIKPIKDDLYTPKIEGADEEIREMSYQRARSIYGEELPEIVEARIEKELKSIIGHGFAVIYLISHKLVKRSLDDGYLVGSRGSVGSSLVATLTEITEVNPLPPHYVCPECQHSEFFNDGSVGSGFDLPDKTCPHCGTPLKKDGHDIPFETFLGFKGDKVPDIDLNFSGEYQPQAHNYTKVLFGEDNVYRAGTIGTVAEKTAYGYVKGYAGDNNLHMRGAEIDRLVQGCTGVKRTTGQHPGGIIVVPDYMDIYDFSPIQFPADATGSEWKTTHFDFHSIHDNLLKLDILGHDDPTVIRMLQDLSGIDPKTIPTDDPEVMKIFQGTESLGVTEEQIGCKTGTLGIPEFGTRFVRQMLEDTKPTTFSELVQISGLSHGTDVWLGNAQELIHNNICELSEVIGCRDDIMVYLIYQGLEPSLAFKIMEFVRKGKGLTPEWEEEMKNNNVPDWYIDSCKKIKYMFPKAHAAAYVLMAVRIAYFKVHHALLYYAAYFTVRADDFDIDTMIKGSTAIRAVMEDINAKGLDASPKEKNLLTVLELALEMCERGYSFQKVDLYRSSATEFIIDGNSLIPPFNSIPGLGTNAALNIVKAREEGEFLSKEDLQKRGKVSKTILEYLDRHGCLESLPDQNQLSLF
Outline: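 PicoGreen fluorescence (ex 480–485/em 535–540 nm) reports dsDNA synthesized on ssM13Gori template with dNTPs/NTPs. Enzyme: holoenzyme rebuilt from purified PolC, beta subunit, SSB and primase. Compound preincubated before substrate addition; RT throughout.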

[5] = target: Tumor susceptibility gene 101 protein (Homo sapiens) (UniProt Q99816); assay: qHTS Validation Assay for Iinhibitors of HIV-1 Budding by Blocking the Interaction of PTAP/TSG101 (AID 485342; calls by dose curve)
Sequence of Tumor susceptibility gene 101 protein (Homo sapiens) (Q99816 whole entry, looked up, the tested form may be a part): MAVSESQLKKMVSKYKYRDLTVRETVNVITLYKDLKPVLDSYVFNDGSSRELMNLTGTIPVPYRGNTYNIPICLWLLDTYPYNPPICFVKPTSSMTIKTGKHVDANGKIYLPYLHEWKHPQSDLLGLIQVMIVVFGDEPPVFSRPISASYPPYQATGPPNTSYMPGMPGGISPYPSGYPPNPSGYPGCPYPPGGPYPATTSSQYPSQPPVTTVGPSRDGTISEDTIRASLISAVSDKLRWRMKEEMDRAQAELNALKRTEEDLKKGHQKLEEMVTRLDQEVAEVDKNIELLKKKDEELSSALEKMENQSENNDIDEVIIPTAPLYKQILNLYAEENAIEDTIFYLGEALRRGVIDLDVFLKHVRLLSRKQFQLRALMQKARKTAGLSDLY
Outline: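 FP read-out: FITC-PTAP peptide, 50 nM final, binding Tsg101 binding domain, 10 uM final; 20 min r.t.; 10 mM HEPES pH 7.5, 0.15 M NaCl, 0.01% Tween 20, 3 mM EDTA, 0.1 mM TCEP.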

[6] = target: Beta-2 adrenergic receptor (Homo sapiens) (UniProt P07550); assay: qHTS validation assay of beta-arrestin-biased ligands of beta2-adrenergic receptor (AID 485366)
Sequence of Beta-2 adrenergic receptor (Homo sapiens) (P07550 whole entry, looked up): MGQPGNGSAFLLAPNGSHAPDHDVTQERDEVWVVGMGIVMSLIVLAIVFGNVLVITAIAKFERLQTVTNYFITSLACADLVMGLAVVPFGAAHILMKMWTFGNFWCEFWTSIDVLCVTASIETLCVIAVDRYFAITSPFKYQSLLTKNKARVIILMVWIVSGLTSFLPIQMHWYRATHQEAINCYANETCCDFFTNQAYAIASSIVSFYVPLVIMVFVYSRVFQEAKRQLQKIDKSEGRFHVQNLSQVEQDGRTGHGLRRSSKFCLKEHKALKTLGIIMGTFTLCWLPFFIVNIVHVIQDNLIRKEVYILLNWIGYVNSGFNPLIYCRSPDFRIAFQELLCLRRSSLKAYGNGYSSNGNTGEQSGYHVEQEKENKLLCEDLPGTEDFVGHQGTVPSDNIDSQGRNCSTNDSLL
Outline: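 Tango cells expressing recombinant beta2-AR and beta-arrestin with tTA-driven luciferase, in DMEM with 1% FBS. Compounds were titrated up to 46 microM for 18 hr at 37 degrees C. Luminescence was read 15 min after substrate; curves were fitted and class-assigned.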

[7] = target: Thioredoxin reductase 1, cytoplasmic (Rattus norvegicus) (UniProt O89049); assay: qHTS Assay for Substrates of Mammalian Selenoprotein Thioredoxin Reductase 1 (TrxR1) (AID 488772);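 note: NADPH fluorescence in the first read after selenite addition and not the 8 min delta; series mostly up to about 57 µM; a drop in NADPH fluorescence below the no-compound background marks a TrxR1 substrate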
Sequence of Thioredoxin reductase 1, cytoplasmic (Rattus norvegicus) (O89049 whole entry, looked up): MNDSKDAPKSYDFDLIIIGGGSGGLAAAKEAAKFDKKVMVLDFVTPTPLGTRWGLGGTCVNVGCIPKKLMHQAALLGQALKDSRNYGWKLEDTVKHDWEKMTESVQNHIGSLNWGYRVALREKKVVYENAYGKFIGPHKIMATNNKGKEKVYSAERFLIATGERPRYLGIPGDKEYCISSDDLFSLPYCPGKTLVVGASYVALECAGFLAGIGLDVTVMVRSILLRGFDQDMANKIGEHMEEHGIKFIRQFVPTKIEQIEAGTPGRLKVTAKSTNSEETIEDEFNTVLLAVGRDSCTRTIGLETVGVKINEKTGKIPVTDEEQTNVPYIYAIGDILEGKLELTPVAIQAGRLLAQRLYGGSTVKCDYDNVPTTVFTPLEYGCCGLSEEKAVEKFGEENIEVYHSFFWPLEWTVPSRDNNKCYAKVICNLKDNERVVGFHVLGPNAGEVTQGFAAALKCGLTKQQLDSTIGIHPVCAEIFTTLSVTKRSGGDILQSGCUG
Outline: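 Quantitative HTS in Tris-HCl buffer at pH 7.5 with EDTA and Tween-20, using rat TrxR1, 400 uM NADPH and 400 uM selenite (final). A fall in initial NADPH fluorescence relative to background marked substrate behaviour.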

[8] = target: Thioredoxin reductase 1, cytoplasmic (Rattus norvegicus) (UniProt O89049); assay: qHTS Assay for Inhibitors of Mammalian Selenoprotein Thioredoxin Reductase 1 (TrxR1) (AID 488773); conditions: Potency: inhibition;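 note: drop in NADPH fluorescence over an 8 min run after selenite addition; series mostly up to about 57 µM; nearly all actives have a fitted effect of over 40% in size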
Outline: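 Steps: enzyme (90 nM) plus NADPH (400 uM final), 5 min at ~22 deg C; compound added, 15 min; selenite (400 uM final) added; fluorescence followed for 8 min. Concentration-response curves derived from the normalized delta values.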

[9] = target: Chromobox protein homolog 1 (Homo sapiens) (UniProt P83916); assay: qHTS Validation Assay for Inhibitors of HP1-beta Chromodomain Interactions with Methylated Histone Tails (AID 488953); note: nearly all actives have a fitted effect of over 50% in size; note: potency is the fitted concentration of half-maximal effect
Sequence of Chromobox protein homolog 1 (Homo sapiens) (P83916 whole entry, looked up): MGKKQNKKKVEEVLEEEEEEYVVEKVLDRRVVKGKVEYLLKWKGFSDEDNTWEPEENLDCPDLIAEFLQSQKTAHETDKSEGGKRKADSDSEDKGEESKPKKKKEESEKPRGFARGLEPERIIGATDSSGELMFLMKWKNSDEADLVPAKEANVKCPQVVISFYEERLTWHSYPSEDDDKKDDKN
Outline: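 50 nM HP1-beta + 50 nM biotin-H3(1-18)K9me3, PBS pH 7.4, 0.01% Tween-20, 30 min RT; compound added, 30 min RT; AlphaScreen beads 10 ug/mL final, 30 min dark; luminescence read.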

[10] = target: Methanococcus maripaludis chaperonin (MmCpn) (UniProt Q6LX38); assay: High-Throughput Screening for Modulators of Cytosolic Chaperonin Activity: MmCpn Primary Screen (AID 488978);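 note: 50 nM MmCpn enzyme hydrolysing 30 µM ATP at 37 °C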
Sequence of Methanococcus maripaludis chaperonin (MmCpn) (Q6LX38 1-543): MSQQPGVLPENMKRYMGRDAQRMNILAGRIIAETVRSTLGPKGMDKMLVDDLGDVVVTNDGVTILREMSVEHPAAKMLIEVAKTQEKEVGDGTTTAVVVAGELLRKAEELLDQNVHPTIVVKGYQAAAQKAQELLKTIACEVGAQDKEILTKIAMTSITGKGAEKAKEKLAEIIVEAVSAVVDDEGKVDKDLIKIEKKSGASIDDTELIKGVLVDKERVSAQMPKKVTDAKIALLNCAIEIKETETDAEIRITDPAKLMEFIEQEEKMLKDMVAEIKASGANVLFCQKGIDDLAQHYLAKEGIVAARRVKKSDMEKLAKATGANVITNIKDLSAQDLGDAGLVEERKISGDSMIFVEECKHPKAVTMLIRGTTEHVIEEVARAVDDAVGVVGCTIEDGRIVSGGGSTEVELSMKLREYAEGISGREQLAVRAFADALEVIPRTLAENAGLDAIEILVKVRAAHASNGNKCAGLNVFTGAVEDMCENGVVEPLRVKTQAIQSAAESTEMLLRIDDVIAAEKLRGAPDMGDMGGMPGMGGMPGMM
Outline: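 ADP formation read by HTRF Transcreener, 665/590 nm emission after 320 nm excitation. Enzyme: archaeal chaperonin at 50 nM final; substrate ATP 30 uM final; 10 min, 37C, after 5 min compound preincubation at RT.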

[11] = target: Transient receptor potential cation channel subfamily V member 1 (Homo sapiens) (UniProt Q8NER1); assay: HTS Assay for Compounds that Act as Enhancers of the Vanilloid Receptor 1 (AID 488979)
Outline: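 Calcium influx kinetics via Fluo-8 (480/520 nm) in TRPV1-expressing cells, 2000/well cultured overnight at 35.5C. Compound-alone read 3 min (agonist phase), followed by EC20 capsaicin challenge for 2 min (enhancer phase).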

[12] = target: Thyrotropin receptor (Homo sapiens) (UniProt P16473); assay: qHTS Assay for Antagonists of the Thyroid Stimulating Hormone Receptor (AID 488980); note: series mostly up to about 58 µM
Outline: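 TSHR-HEK293 cells; 70 uM RO 20-1724 PDE inhibitor; compound + EC80 TSH (4 nM final); anti-cAMP cryptate antibody/cAMP-d2 in lysis buffer, 30 min RT; HTRF 665/620 nm read.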

[13] = target: D(1A) dopamine receptor (Homo sapiens) (UniProt P21728); assay: HTS Assay for Allosteric Agonists of the Human D1 Dopamine Receptor: Primary Screen for Agonists (AID 488981)
Sequence of D(1A) dopamine receptor (Homo sapiens) (P21728 whole entry, looked up): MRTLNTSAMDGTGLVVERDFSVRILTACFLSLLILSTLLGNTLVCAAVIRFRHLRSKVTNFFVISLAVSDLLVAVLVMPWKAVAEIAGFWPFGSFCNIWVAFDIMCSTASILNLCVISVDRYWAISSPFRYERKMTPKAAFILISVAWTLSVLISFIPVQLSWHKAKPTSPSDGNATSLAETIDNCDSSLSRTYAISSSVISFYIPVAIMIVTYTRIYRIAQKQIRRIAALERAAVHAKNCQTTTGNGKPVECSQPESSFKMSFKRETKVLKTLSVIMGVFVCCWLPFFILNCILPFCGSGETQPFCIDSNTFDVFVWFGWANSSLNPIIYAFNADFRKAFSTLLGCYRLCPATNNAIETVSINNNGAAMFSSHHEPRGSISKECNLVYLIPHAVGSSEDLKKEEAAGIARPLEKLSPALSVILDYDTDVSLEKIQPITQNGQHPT
Outline: (§1)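 Calcium flux in an inducible, force-coupled HEK293 Trex D1 line (overnight at 30 C): agonist mode is the 180 s kinetic read after compound; potentiator mode is the following 180 s read after dopamine at EC20.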

[14] = target: D(1A) dopamine receptor (Homo sapiens) (UniProt P21728); assay: HTS Assay for Allosteric Agonists of the Human D1 Dopamine Receptor: Primary Screen for Potentiators (AID 488982)
Outline: as §1

[15] = qHTS Validation Assay to Find Inhibitors of Chronic Active B-Cell Receptor Signaling (AID 485345; active = well fitted curve in the direction sought with a large enough effect in the main read-out, with a control signal flat, not every such curve was filed as active)
Outline: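 Read-out: ratio of filter-corrected green (IkappaBalpha fusion) to red (native) luciferase signal in doxycycline-induced TMD8 cells after 4 h at 37C. Titration spanned 46 uM–3 nM; Data were normalised to basal cells and 10 uM MG-132 wells.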

[16] = Quantitative high throughput screen for delayed death inhibitors of the malarial parasite plastid, 96 hour incubation (AID 488745); note: nearly all actives have a fitted effect of over 70% in size; note: potency is the fitted concentration of half-maximal effect
Outline: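 Infected erythrocytes were added to compound in Albumax-supplemented RPMI 1640 at 0.1% parasitemia and 2% hematocrit (final), incubated 96 h at 37 C under 5% CO2, then luciferase reagent was added and luminescence measured.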

[17] = Quantitative high throughput screen for delayed death inhibitors of the malarial parasite plastid, 48 hour incubation (AID 488752); note: nearly all actives have a fitted effect of over 65% in size; note: potency is the fitted concentration of half-maximal effect
Outline: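 Readout is firefly luciferase luminescence from a reporter integrated into the parasite genome, with lower signal taken as inhibited growth. Infected red cells (0.1% parasitemia, 2% hematocrit final) are cultured with compound for one 48 h cycle at 37 C.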

[18] = target: Flap endonuclease 1 (Homo sapiens) (UniProt P39748); assay: qHTS Validation Assay for the Inhibitors of Human Flap endonuclease 1 (FEN1) (AID 488816); note: potency is the fitted concentration of half-maximal effect
Sequence of Flap endonuclease 1 (Homo sapiens) (P39748 whole entry, looked up): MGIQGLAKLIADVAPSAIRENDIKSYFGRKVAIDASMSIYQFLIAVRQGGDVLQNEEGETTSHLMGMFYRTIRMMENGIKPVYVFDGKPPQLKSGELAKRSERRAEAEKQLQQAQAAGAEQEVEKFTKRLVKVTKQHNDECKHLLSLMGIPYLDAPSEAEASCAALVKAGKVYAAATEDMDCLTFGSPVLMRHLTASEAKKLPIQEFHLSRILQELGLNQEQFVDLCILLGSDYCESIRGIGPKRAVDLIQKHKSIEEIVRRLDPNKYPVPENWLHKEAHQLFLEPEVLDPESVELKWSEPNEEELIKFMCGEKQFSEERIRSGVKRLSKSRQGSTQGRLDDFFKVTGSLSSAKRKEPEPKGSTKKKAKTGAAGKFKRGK
Outline: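 Readings taken at 0 and 15 min after starting the reaction with 50 nM (final) substrate supplied the signal. Compounds had first sat with 10 nM FEN1 reagent for 15 min at room temperature. Values come from Hill-equation concentration-response fits.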

[19] = target: ATP-dependent 6-phosphofructokinase (Trypanosoma brucei brucei) (UniProt O15648); assay: qHTS Validation Assay to Find Inhibitors of T. brucei phosphofructokinase (AID 485368); note: potency is the fitted concentration of half-maximal effect
Outline: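 Activity was read as ADP production by luminescence (ADP-Glo) after 45 min at room temperature. The enzyme was 1.25nM PFK in 0.1M TEA pH 8.0 with 0.5 mM F6P, 0.1mM ATP and 5 mM MgCl2. Compounds were titrated up to 57 uM and % activity normalized to no-enzyme and full-enzyme controls.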

[20] = target: M-phase phosphoprotein 8 (Homo sapiens) (UniProt Q99549); assay: qHTS Validation Assay for Inhibitors for MPP8 Chromodomain Interactions with Methylated Histone Tails (AID 488949);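 note: AlphaScreen signal from MPP8 chromodomain bound to biotinylated H3K9me3 peptide; top concentration of the series differs between compounds; nearly all actives have a fitted effect of over 55% in size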
Outline: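 AlphaScreen read-out: streptavidin donor and nickel chelate acceptor beads (final 10 ug/mL), 30 min in the dark at RT. Complex of 50 nM MPP8 and 50 nM b-H3(1-18)K9me3 peptide had been exposed to compounds for 30 min beforehand.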

Measured: Potency

Cn1ccc2cc3c(cc21)CCN3C(=O)Nc1cccnc1
active: [9] 39.8 µM
not listed: [15] | [16] | [17] | [18] | [19] | [20]
inactive: all other assays above

Clc1ccc(C(c2ccccc2Cl)C(Cl)Cl)cc1 (configuration not stated)
not listed: [8] | [9] | [13] | [19] | [20]
inactive: all other assays above

CC(COc1ccccc1)N(CCCl)Cc1ccccc1 (configuration not stated)
not listed: [9] | [11] | [18] | [19] | [20]
inactive: all other assays above

COc1ccc(C2CNC(=O)C2)cc1OC1CCCC1 (configuration not stated)
not listed: [7] | [11] | [12] | [15] | [20]
inactive: all other assays above

CC(C)Cc1ccc(C(C)C(=O)O)cc1 (configuration not stated)
not listed: [3] | [11] | [12] | [18] | [20]
inactive: all other assays above

Cn1cnc2c1c(=O)[nH]c(=O)n2C
not listed: [11] | [15] | [19] | [20]
inactive: all other assays above

Clc1ccc2nsnc2c1NC1=NCCN1
not listed: [2] | [11] | [12] | [13] | [16] | [17] | [19]
inactive: all other assays above

CN1CCN2c3ccccc3Cc3ccccc3C2C1 (configuration not stated)
not listed: [9] | [11] | [18] | [19] | [20]
inactive: all other assays above

O=c1c(O)c(-c2ccc(O)c(O)c2)oc2cc(O)cc(O)c12
inactive: [1] | [2] | [5] | [6] | [7] | [8] | [10] | [12]

CS(=O)(=O)Nc1ccc([N+](=O)[O-])cc1Oc1ccccc1
not listed: [11] | [12] | [13] | [18] | [19] | [20]
inactive: all other assays above

O=c1c(-c2ccc(O)cc2)coc2cc(O)cc(O)c12
not listed: [11] | [12] | [15] | [16] | [17]
inactive: all other assays above

Cc1ccc(C(=O)Nc2ccc(S(=O)(=O)O)c3cc(S(=O)(=O)O)cc(S(=O)(=O)O)c23)cc1NC(=O)c1cccc(NC(=O)Nc2cccc(C(=O)Nc3cc(C(=O)Nc4ccc(S(=O)(=O)O)c5cc(S(=O)(=O)O)cc(S(=O)(=O)O)c45)ccc3C)c2)c1
active: [3] 3.29 µM | [4] 7.52 µM | [19] 675 nM | [18] 336 nM | [9] 2 µM
not listed: [5] | [11] | [12] | [13] | [20]
inactive: all other assays above

O=C(c1ccc(F)cc1)C1CCN(CCn2c(=O)[nH]c3ccccc3c2=O)CC1
not listed: [11] | [12] | [13] | [16] | [17] | [19] | [20]
inactive: all other assays above

CN1C(C(=O)Nc2ccccn2)=C(O)c2ccccc2S1(=O)=O
not listed: [9] | [11] | [13] | [15] | [19] | [20]
inactive: all other assays above

Clc1ccccc1C(c1ccccc1)(c1ccccc1)n1ccnc1
active: [16] 1.17 µM | [17] 1.04 µM | [9] 0.0084 µM
not listed: [2] | [12] | [13] | [19] | [20]
inactive: all other assays above
